This is an account of results in ChEMBL document CHEMBL1961873, “Compounds: GSK PKIS; Assays: Nanosyn kinase panel” (2012).

The target of test [1] is Serine/threonine-protein kinase 26 (Homo sapiens) (UniProt Q9P289). The conditions noted are these: at 1 µM.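 Note: mean inhibition of MST4 kinase activity, reported from the GSK PKIS inhibitor-set screening panel.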
For test [2], the target named is Serine/threonine-protein kinase PAK 1 (Homo sapiens) (UniProt Q13153). As to conditions: at 0.1 µM.
Test [3] has the same target. The conditions noted are these: at 1 µM.
For test [4], the target named is Serine/threonine-protein kinase PAK 2 (Homo sapiens) (UniProt Q13177). As to conditions: at 0.1 µM.
For test [5] the target is unchanged. As to conditions: at 1 µM.
Test [6] concerns the target Serine/threonine-protein kinase PAK 3 (Homo sapiens) (UniProt O75914). The conditions noted are these: at 0.1 µM.
For test [7] the target is unchanged. The conditions noted are these: at 1 µM.
For test [8], the target named is Serine/threonine-protein kinase PAK 5 (Homo sapiens) (UniProt Q9P286). The conditions noted are these: at 0.1 µM.
Test [9] has the same target. The conditions noted are these: at 1 µM.
Test [10] has as its target Serine/threonine-protein kinase PAK 6 (Homo sapiens) (UniProt Q9NQU5). As to conditions: at 0.1 µM.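 Note: mean PAK6 inhibition reported from the GSK PKIS screen.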

Sequence of Serine/threonine-protein kinase PAK 6 (Homo sapiens) (Q9NQU5 whole entry, looked up): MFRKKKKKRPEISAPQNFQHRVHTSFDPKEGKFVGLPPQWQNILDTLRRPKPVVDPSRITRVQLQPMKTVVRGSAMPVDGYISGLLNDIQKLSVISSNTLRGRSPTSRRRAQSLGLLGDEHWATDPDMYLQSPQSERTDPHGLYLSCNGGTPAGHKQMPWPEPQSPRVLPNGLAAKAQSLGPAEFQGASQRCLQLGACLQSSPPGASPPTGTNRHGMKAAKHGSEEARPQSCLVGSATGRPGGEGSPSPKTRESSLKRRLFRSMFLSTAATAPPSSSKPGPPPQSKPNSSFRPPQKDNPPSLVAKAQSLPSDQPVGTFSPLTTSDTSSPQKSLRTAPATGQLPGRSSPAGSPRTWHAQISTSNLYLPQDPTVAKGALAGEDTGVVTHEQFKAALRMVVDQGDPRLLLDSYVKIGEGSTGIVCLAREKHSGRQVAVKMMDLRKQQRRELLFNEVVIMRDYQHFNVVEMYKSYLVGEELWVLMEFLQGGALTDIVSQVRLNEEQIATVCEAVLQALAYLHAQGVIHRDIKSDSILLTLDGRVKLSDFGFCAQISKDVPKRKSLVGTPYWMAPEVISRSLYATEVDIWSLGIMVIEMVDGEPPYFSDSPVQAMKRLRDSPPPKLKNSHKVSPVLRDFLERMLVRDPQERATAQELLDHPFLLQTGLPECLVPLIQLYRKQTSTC
Sequence of Serine/threonine-protein kinase PAK 5 (Homo sapiens) (Q9P286 whole entry, looked up): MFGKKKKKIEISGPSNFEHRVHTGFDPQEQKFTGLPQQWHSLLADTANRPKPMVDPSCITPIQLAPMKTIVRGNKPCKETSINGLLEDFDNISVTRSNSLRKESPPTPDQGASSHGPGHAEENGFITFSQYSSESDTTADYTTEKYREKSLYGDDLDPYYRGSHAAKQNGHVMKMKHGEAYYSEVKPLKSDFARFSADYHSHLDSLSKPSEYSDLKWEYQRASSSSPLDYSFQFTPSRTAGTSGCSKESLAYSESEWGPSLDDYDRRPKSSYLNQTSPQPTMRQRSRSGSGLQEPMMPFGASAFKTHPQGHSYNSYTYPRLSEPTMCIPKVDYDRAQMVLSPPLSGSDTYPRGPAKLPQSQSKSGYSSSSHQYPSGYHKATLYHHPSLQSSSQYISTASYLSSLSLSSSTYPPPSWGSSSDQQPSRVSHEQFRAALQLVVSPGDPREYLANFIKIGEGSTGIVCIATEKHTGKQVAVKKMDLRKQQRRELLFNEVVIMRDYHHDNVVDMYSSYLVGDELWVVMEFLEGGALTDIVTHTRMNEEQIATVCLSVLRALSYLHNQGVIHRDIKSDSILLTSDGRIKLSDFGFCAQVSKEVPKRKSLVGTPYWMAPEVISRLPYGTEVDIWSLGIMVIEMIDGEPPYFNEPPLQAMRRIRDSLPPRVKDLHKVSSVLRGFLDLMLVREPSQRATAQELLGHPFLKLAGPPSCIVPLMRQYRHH
Sequence of Serine/threonine-protein kinase PAK 1 (Homo sapiens) (Q13153 whole entry): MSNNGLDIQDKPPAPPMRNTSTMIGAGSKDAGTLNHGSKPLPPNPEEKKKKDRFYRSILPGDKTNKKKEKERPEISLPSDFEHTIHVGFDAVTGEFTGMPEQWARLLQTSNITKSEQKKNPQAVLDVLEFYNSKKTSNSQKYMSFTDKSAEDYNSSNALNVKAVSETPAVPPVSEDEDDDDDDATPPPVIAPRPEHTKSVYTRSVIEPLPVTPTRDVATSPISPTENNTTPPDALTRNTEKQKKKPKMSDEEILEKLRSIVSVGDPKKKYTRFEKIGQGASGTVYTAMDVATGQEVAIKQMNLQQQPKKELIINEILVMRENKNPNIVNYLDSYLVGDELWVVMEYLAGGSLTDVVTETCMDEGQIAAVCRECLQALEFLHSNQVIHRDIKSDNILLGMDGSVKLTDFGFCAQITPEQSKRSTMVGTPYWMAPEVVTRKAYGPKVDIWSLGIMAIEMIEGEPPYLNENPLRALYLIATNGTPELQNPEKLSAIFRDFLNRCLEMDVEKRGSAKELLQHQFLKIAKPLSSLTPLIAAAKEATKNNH
Sequence of Serine/threonine-protein kinase 26 (Homo sapiens) (Q9P289 2-416 limits assumed): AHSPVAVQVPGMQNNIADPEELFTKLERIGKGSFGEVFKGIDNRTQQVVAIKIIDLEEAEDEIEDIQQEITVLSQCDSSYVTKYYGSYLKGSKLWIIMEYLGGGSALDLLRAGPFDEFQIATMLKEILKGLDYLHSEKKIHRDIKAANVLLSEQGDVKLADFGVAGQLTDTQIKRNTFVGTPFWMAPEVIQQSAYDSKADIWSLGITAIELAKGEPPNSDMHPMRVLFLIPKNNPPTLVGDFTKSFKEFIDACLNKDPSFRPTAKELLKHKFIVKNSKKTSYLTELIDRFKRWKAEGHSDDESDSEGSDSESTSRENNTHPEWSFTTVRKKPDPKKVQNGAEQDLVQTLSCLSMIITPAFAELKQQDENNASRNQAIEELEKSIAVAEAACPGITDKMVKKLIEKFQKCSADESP
Sequence of Serine/threonine-protein kinase PAK 3 (Homo sapiens) (O75914 whole entry, looked up): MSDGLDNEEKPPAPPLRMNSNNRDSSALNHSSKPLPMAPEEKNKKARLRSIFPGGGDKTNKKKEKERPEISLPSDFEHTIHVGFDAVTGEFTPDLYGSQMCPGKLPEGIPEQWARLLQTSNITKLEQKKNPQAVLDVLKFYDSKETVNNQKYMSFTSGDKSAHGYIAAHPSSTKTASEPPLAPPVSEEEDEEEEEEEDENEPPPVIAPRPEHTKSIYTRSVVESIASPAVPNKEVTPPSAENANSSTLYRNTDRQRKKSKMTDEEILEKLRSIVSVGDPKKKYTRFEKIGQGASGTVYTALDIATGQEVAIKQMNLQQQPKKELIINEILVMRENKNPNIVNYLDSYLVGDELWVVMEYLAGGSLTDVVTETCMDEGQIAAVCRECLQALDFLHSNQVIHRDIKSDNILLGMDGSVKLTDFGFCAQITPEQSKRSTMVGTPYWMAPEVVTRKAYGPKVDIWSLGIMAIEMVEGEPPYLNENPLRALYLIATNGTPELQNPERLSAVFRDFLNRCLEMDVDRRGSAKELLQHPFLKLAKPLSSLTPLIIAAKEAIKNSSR
Sequence of Serine/threonine-protein kinase PAK 2 (Homo sapiens) (Q13177 whole entry): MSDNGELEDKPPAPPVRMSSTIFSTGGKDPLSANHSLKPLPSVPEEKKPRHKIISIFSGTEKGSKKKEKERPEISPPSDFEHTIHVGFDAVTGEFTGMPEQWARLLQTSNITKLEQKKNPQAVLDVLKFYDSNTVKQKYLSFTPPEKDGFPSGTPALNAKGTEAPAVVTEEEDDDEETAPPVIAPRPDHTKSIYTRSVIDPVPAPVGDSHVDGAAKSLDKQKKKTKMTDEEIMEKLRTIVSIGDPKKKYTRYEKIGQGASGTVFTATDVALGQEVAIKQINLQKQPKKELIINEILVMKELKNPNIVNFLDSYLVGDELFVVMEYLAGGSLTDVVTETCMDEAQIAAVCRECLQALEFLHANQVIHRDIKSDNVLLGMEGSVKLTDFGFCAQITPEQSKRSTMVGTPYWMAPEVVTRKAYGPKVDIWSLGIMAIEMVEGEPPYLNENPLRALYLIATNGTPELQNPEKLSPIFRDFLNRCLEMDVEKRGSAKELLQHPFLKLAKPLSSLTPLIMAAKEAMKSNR

As a reminder, the inhibition is the change of the read-out against control, counted positive when it falls. On to `O=C(Nc1n[nH]c2cc(-c3cc(F)ccc3F)ccc12)C1CC1`, for which the inhibition in test [1] was -1.14%; in [2], 5.03%; in test [3], 5.57%; in test [4], 0.42%; in [5], 2.22%; in [6], 2.86%. Further, the inhibition was 2.97% in test [7], 3.42% in test [8], -2.05% in test [9] and 2.84% in test [10].

In the case of `CCN(CC)Cc1ccc(Nc2nccc(-c3cnn4ncccc34)n2)cc1`, the inhibition in test [1] came out at 0.74%; in test [2] it was 5.45%; in test [3], 9.08%; in test [4], 1.19%; in [5], 3.41%; in [6] it was 4.82%. Further, the results for the inhibition in test [7], in test [8] and in test [9] were 6%, 1.9% and 5.43%, respectively.

For `COc1cc(Nc2ncc3c(C)nc(-c4cccc(C(F)(F)F)c4)n3n2)cc(OC)c1OC`, the inhibition amounted to 5.84% in test [1]; 6.01% in test [2]; 8.56% in test [3]; 1.46% in test [4]; 2.81% in test [5]; 3.31% in test [6]. The inhibition in [7] was 7.5%; in [8], 5.75%; in test [9], 15.9%; in test [10], -0.28%.

As to `NS(=O)(=O)c1ccc(N/N=C2\C(=O)Nc3ccc(-c4cnco4)cc32)cc1`, the inhibition in test [1] came out at 11.1%; in [2], 2.52%; in [3], 3.12%; in test [4], 0.33%; in [5], 0.86%; in [6], 1.7%. For the same compound, the inhibition in test [7] is 2.52%; in [8], 0.27%; in [9] it was -0.09%.

In the case of `C/C(Nc1ccc(S(N)(=O)=O)cc1)=C1/C(=O)Nc2ccccc21`, the inhibition in test [1] is 15.6%; in test [2], -3.4%; in test [3], 2.37%; in test [4] it was -1.56%; in test [5], -1.06%; in [6] it was -1.9%. Besides, the inhibition in test [7] is -1.11%; in test [8], -6.43%; in test [9], 2.88%; in test [10], -4.08%.

As to `Fc1ccc(-c2nc3n(c2-c2ccncc2)CCS3)cc1`, the inhibition in [1] is -1.08%; in test [2] it was 6.15%; in test [3] it was 8.39%; in [4], 3.06%; in [5], 1.6%; in [6], 4.5%. Also, the inhibition in test [7] was 4.49%; in [8], -6.84%; in test [9], -7.5%; in test [10], 9.34%.

In the case of `Cc1ccc(C(=O)NC(C)C)cc1-c1ccc(C(=O)NCC2CC2)cc1`, the inhibition in test [1] was 1.12%; in test [2], -1.5%; in test [3] it was -0.84%; in test [4], -1.39%; in test [5] it was -3.39%; in [6], -3.81%. The inhibition in test [7] was -3.2%; in test [8] it was -4.56%; in test [9] it was -2.22%.

As for `Fc1ccc(-c2ncn(C3CCNCC3)c2-c2ccnc(Oc3ccc(F)c(F)c3)n2)cc1`, the inhibition in test [1] was determined as 5.23%; in test [2], 5.03%; in test [3], 4.33%; in [4], 0.93%; in test [5], 1.83%; in [6], 4.91%. In addition, the inhibition in [7] was determined as 5.71%; in test [8] it was 1.64%; in test [9], 0.29%.

For `CS(=O)(=O)CCNCc1ccc(-c2ccc3ncnc(Nc4ccc(OCc5ccccc5)c(Br)c4)c3c2)o1`, the inhibition in test [1] is -1.33%; in test [2], 5.64%; in [3], 8.98%; in test [4], 0.93%; in test [5], 1.63%; in test [6], 5.05%. Also, the inhibition in test [7] was 4.4%; in [8] it was 1.46%; in [9], 0.13%; in [10] it was -8.08%.

Take `NC(=O)c1ccc(Oc2nccc(-c3c(-c4ccc(F)cc4)ncn3C3CCNCC3)n2)cc1`: the inhibition in test [1] was 2.28%; in test [2] it was 10%; in test [3], 11%; in test [4], 2.27%; in test [5], 2.2%; in test [6], 6.67%. The inhibition was 9.21% in test [7], 4.23% in test [8], 0.82% in [9] and -4.02% in test [10].

Consider `CCc1cccc(CC)c1/C=C/c1cncc(C(=O)NC)c1`, for which the inhibition in [1] was -4.27%; in test [2] it was 6.83%; in test [3], 2.08%; in test [4], 2.1%; in test [5], 1.76%; in [6], 2.61%. The inhibition in test [7] was 3.43%; in test [8], 8.04%; in [9] it was -1.06%; in [10] it was -5.49%.

Take `O=C1Nc2ccc(I)cc2C1=Cc1cc(Br)c(O)c(Br)c1`: the inhibition in test [1] is 8.78%; in test [2] it was 7.31%; in [3], 11.5%; in test [4], 1.87%; in [5] it was 1.49%; in test [6] it was 3.52%. For the same compound, the inhibition was 5.78% in test [7], 9.36% in test [8] and 10.2% in test [9].

Take `CCS(=O)(=O)c1ccc(OC)c(Nc2ncc(-c3ccccc3Cl)o2)c1`: the inhibition in [1] is 1.46%; in [2], -0.73%; in test [3], -1.58%; in test [4], 1.78%; in test [5], 0.49%; in test [6], -0.53%. Further, the inhibition in test [7] was 0.98%; in test [8], 3.82%; in [9], 17.3%; in test [10] it was -6.91%.

Take `COc1cc(C)c(N(C)C(=O)CN(C)C)cc1Nc1nc(Nc2cccc(F)c2C(N)=O)c2cc[nH]c2n1`: the inhibition was -1.63% in [1]; 1.45% in test [2]; 0.54% in test [3]; 1.63% in [4]; 0.77% in test [5]; 1.47% in test [6]. In addition, the inhibition is 2.79% in test [7], 1.86% in test [8], 1.84% in [9] and -1.02% in test [10].

With `NS(=O)(=O)c1ccc(Nc2cc(-c3ccc(O)c(F)c3)n[nH]2)cc1`, the inhibition in test [1] was 3.14%; in test [2] it was -5.59%; in [3], -0.83%; in [4], -1.12%; in test [5] it was -1.29%; in test [6] it was -4.62%. Also, the inhibition is -3.25% in test [7], -6.87% in test [8], -2.39% in test [9] and 1.44% in test [10].

Take `O=C(Nc1ccc(Oc2ccc3[nH]c(NC(=O)c4ccccc4)nc3c2)cc1)Nc1cc(C(F)(F)F)ccc1F`: the inhibition in test [1] is -0.48%; in test [2], 5.49%; in [3] it was 5.94%; in test [4], 2.09%; in [5] it was 2.3%; in [6] it was 2.23%. For the same compound, the inhibition in [7] is 2.99%; in [8], 3.8%; in [9], 4.86%.

For `O=C1NC(=O)C(c2cccc(Cl)c2)=C1Nc1ccc(Cl)c(C(=O)O)c1`, the inhibition came to 0.53% in [1]; 4.41% in test [2]; 6.62% in [3]; 2.04% in test [4]; 0.87% in test [5]; 3.53% in test [6]. Besides, the inhibition in test [7] is 3.74%; in test [8] it was 0.06%; in test [9], 0.5%; in test [10], -2.69%.
